# Gal4-VP16 FLuc: VP16 counterscreen qHTS for inhibitors of ROR gamma transcriptional activity; Potency, µM (top dose mostly 53.6 µM), without a hit: at the top dose activity, negative = inhibition, most hits filed as inhibitors; Drosophila S2 Gal4-VP16 UAS-luciferase, luminescence, 20 h; actives 3.5% (n = 310,000);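 also: Gal4-VP16 expression switched on by copper sulfate through the metallothionein promoter; potency is read from the fitted curve at half-maximal effect; nearly all actives have a fitted effect of over 50% in size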
# RORg inh: qHTS for inhibitors of ROR gamma transcriptional activity | Drosophila S2 Gal4-RORgamma UAS-luciferase reporter, 20 h | AID 2551, 2010 | Nuclear receptor ROR-gamma (Mus musculus), P51450 | actives 5.4% (n = 310,000) | Potency, µM (series often up to 53.6 µM), inactives show top-dose activity change, negative = inhibition, usual class: inhibitors; also: potency is read from the fitted curve at half-maximal effect; nearly all actives have a fitted effect of over 60% in size
#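 In this cell-based reporter format, copper sulfate (700 uM final) drives Gal4–ROR gamma fusion expression from a metallothionein promoter in Drosophila Schneider cells; compounds preincubated 1 hr, reporter read after 20 hr at ambient temperature.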
# TSHR antag: Antagonists of the Thyroid Stimulating Hormone Receptor: HTS campaign; Thyrotropin receptor (Homo sapiens), P16473; TSHR-expressing cells, TSH-stimulated cAMP HTRF, 2 h; stronger effect = lower value; activity change, negative = inhibition, % at 11.5 µM; actives 0.2% (n = 330,000); AID 504810, 2011;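 active = activity change below a set negative limit, meaning inhibition stronger than a set level, cut at about -70% in these data; inconclusive = activity change between two set negative limits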
# Target sequence (P16473 whole entry, looked up): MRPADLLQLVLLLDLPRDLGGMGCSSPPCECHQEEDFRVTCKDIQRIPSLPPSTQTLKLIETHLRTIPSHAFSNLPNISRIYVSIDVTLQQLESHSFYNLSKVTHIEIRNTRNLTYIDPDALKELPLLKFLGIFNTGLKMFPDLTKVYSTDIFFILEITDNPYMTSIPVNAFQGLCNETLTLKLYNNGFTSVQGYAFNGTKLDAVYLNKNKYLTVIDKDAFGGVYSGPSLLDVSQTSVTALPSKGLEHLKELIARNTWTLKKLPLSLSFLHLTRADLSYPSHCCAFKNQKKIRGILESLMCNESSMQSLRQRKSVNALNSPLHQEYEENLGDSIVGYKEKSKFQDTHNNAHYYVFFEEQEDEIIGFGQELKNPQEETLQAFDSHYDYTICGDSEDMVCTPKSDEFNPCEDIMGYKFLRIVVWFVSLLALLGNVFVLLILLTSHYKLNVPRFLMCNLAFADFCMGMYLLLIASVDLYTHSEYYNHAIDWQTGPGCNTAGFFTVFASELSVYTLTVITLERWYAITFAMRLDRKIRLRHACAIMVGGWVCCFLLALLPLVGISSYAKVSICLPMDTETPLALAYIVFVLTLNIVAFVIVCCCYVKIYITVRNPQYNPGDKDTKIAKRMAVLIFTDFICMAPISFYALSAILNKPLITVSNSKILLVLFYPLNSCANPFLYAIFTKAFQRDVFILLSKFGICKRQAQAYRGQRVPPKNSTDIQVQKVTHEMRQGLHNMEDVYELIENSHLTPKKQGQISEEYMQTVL
#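 Read-out is FRET at 665 nm (cryptate excitation 337 nm) from a cryptate-tagged anti-cAMP antibody, competed by cell cAMP against cAMP-d2. Compounds are tested on freshly harvested TSHR cells challenged with 4nM TSH (EC80) for 2 hours at 37 deg C.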
# B2AR arrestin: qHTS assay of beta-arrestin-biased ligands of beta2-adrenergic receptor | Beta-2 adrenergic receptor (Homo sapiens), P07550 | beta-arrestin recruitment to beta2AR, cell-based reporter | Potency, µM (series often up to 46.1 µM), inactives show top-dose activation, actives largely listed as activators | actives 0.02% (n = 330,000);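 also: potency is read from the fitted curve at half-maximal effect; 0% = DMSO controls and full agonism = EC100 isoproterenol or metaproterenol; nearly all actives have a fitted effect of over 65% in size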
# ELG1 DNA repair: qHTS screen for small molecules that inhibit ELG1-dependent DNA repair in human embryonic kidney (HEK293T) cells expressing luciferase-tagged ELG1 | AID 504467, 2011 | actives 2.3% (n = 330,000) | HEK293T ELG1-luciferase reporter, luminescence, 16 h; DNA damage induced by 5-fluorouridine | Potency, µM (highest dose often 46.1 µM), for inactives: at the highest dose activity change, negative = inhibition, hits mostly inhibitors; also: potency is read from the fitted curve at half-maximal effect; nearly all actives have a fitted effect of over 55% in size
#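 HEK293T cells expressing luciferase-tagged ELG1 (2,000/well) received 5-Fluorouridine plus compound or DMSO for 16 hr at 37 °C. Luciferase was read by ONE-Glo luminescence after 30 min at room temperature.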
# Active calls of the source: *; ? = inconclusive; . = not tested or not shown; ! = not active in a repeat; [ ] = another dose, or the depositor's remark. In the library only some 7.5% were active in any assay of this set; here they are far more common. Unless noted, calls follow the shape of the dose curve; as a rule, active = well fitted curve in the direction sought with a large enough effect; inconclusive = small, poorly fitted or top-dose-only effect, or another doubt; inactive = no such curve, though single readings can be large; an effect the other way counts as inactive or inconclusive. Unless noted, % is scaled to controls: 0 for no effect and ±100 for the full control effect.
SMILES,Gal4-VP16 FLuc,RORg inh,TSHR antag,B2AR arrestin,ELG1 DNA repair
COc1nc(N/N=C/c2ccc(-c3cccc([N+](=O)[O-])c3)o2)nc(N2CCOCC2)n1,-2.4%,-8.1%,9.3,-0.4%,2.31µM*
CN(Cc1ccccc1)S(=O)(=O)c1nnc(NC(=O)c2ccccc2)s1,-6.7%,23.6%,0.7,0.2%,-0.8%
COc1ccc(C(=O)N2CCC3(CCN(Cc4cc(C(F)(F)F)cc(C(F)(F)F)c4)CC3)CC2)cc1,-10.4%,1.3%,.,.,.
Oc1ccc(-c2nc3ccccc3s2)cc1,?,?,-0.5,0.5%,?
CCOc1ccc(NC(=O)c2c(NC(=O)CN3CCN(C)CC3)sc3c2CCC3)cc1,-0.5%,41.6%,-15.4,-0.5%,0.8%
CCOC(=O)[C@H](Cc1ccc(O)cc1)NC(=O)c1ccccc1,?,1.41µM*,.,.,.
OCc1ccccc1O[C@H]1OC(CO)C(O)C(O)C1O (some centres undefined),3.5%,1.9%,.,.,.
CO[C@H]1COC(=O)[C@H](C)NC(=O)C/C=C\[C@@H](C)[C@H](OC)COC(=O)[C@@H](OCc2ccccc2)/C=C\[C@@H]1C,-3.8%[10 µM],-9.9%[10 µM],.,.,.
CC(C)(C)OC(=O)N1CC23CC(c4ccc(F)cc4)C(CC2S1(=O)=O)O3 (centres undefined),1.6%,-15.2%,.,.,.
S=C(NC1CCCCC1)NN(c1ccccc1)c1ccccc1,5.62µM*,2.51µM*,-4.4,-0.1%,5.8%
O=C(Nc1nc2c(s1)CCCC2)c1ccc(S(=O)(=O)N2CCCc3ccccc32)cc1,?,11.2µM*,-10.0,-0.6%,-20.2%
Cc1ccc(NC(=O)CSC(N)=O)cc1Cl,?,-3.2%,-6.2,0.0%,-15.3%
CCOC(=O)C1=C(COC(=O)Cc2ccccc2F)NC(=O)NC1C (centres undefined),.,.,-3.8,0.0%,29.3%
COc1ccc(-c2[nH]c3ccccc3c2SCCNC(=O)c2ccccc2)cc1,?,?,19.5,4.7%,16.4µM*
CCN(CC)S(=O)(=O)c1ccc2c(c1)c(=O)c(C(=O)NCCc1ccc(OC)c(OC)c1)cn2C,-6.7%,18.2%,-13.5,0.0%,-28.0%
O=C(NCC1CCCO1)NC12CC3CC(CC(C3)C1)C2 (centres undefined),4.8%,8.0%,-10.9,-0.3%,7.5%
N#Cc1ccc(NC(=O)Nc2cccc(C#N)c2)cc1,-5.6%,25.8%,-2.9,-0.4%,?
COc1ccc(N2CC(O)=C(c3nc(-c4ccc(F)cc4)cs3)C2=N)cc1OC,1.3%,?,-11.1,0.0%,13µM*
C#CCCCO/N=C1/C[C@@H](O)[C@@H](O)[C@@H]2[C@H]3C(=O)N(c4ccc(F)cc4F)C(=O)[C@@H]3CC[C@@H]12,10.3%[10 µM],11.6%[10 µM],.,.,.
CC(=O)N(C)c1ccc(NC(=S)Nc2ccc(C(C)C)cc2)cc1,22.4µM*,7.08µM*,-11.6,-1.0%,?
O=S(=O)(c1ccc2c(c1)OCCO2)N1CCC(c2nc3ccc(Cl)cc3[nH]2)CC1,-6.4%,33.0%,-20.8,0.1%,18.4µM*
CC(=O)c1sc2nsc(SCCN3CCCC3)c2c1N,-11.1%,-44.7%,1.2,0.3%,0.0%
COc1ccc2c(Cl)c(C(N)=O)sc2c1,14.8%,33.5%,13.6,-0.1%,-0.4%
CC(=NC1CC1)c1c(-c2ccccc2)[nH]n(-c2nc3ccccc3s2)c1=O,?,1.26µM*,4.9,-0.3%,-0.8%
O=C(CCl)Nc1cccc(Oc2ccccc2)c1,?,10µM*,-12.7,-0.2%,-19.0%
SMILES,Gal4-VP16 FLuc,RORg inh,TSHR antag,B2AR arrestin,ELG1 DNA repair
Cc1cc(NC(=S)NC(=O)c2ccccc2)ccc1-c1cc2ccccc2oc1=O,-48.2%,0.398µM*,-7.1,0.1%,?
O=c1[nH]c(=O)n(Cc2ccccc2)c2nc(-c3ccc(Oc4ccc(F)cc4)c([N+](=O)[O-])c3)n(CCO)c12,-18.2%,?,-5.3,-0.4%,?
O=C(COc1ccc(Cl)cc1)Nc1nnc(-c2ccco2)o1,?,11.2µM*,-2.1,-0.1%,-19.1%
N[C@@H](Cc1ccccc1)C(=O)N1CCC(C(=O)NCC(=O)NCC(=O)O)CC1,4.7%,-11.4%,1.6,-0.3%,-0.6%
COC(=O)c1ccc(-c2noc(CN(C)CCC3CCCCO3)n2)cc1 (centres undefined),5.62µM*,5.62µM*,?,0.0%,?
O=C/C(=C\Nc1ccc(Cl)cn1)c1nc2ccccc2o1,22.4µM*,14.1µM*,4.6,0.0%,15.7%
COc1cc(-c2noc(-c3ccccc3C(=O)NCc3ccco3)n2)cc(OC)c1OC,5.8%,34.7%,-21.3,-0.1%,4.61µM*
CCOC(=O)Cn1nc(/C=C/c2ccc(C)cc2)ccc1=O,5.8%,33.0%,-2.9,11.0%,17.3%
COc1ccc(-c2c(O)c3c(OC)c4c(cc3oc2=O)OC(C)(C)C=C4)cc1,-17.4%,-42.9%,.,.,.
Cc1ccc(-n2c(N)c(-c3nc4ccccc4n3C)sc2=S)cc1,?,5.01µM*,6.4,-0.3%,?
CN1CCN(c2ccnc(-c3cccc(NS(C)(=O)=O)c3)n2)CC1,-5.6%,-10.5%,.,.,.
COC(=O)c1ccccc1NC(=S)NC(=O)c1ccccc1C,?,7.94µM*,3.6,0.0%,18.3%
COc1ccc(-c2nnc(Nc3nc4c(OC)cccc4s3)o2)c(OC)c1,?,1.58µM*,-10.6,6.2%,-8.3%
CC(C)C(c1nnnn1Cc1cccs1)N1CCN(C(=O)c2ccco2)CC1 (centres undefined),-3.3%,-5.7%,-8.4,0.0%,6.51µM*
COC(=O)C1(C(=O)OC)CC2=C[C@H](CC2=O)Cc2ccccc2[C@@H]1C[N+](=O)[O-],8.7%,-2.8%,.,.,.
COc1cccc(-c2c(C(=O)N/N=C/c3ccc(C)s3)nnn2-c2nonc2N)c1,5.62µM*,2.51µM*,-14.6,-0.4%,0.6%
C/C(=N\NC(=O)c1nn(C)c(C)c1Br)c1ccc(NC(=O)C2CCCC2)cc1,?,5.62µM*,0.0,-0.1%,?
CCOC(=O)c1c(NC(=S)NCC2CCCO2)sc(C)c1C (centres undefined),4.47µM*,1.58µM*,1.1,0.6%,4.6%
Cn1nnc(NC(=S)NC(=O)c2cccc3ccccc23)n1,3.55µM*,1.12µM*,-2.2,0.3%,2.1%
